Results published in PubChem BioAssay (EPA / NIEHS).
“And” between values parts separate entries of the source, which are not always exact repeats. Equal entries are not always repeated. Results filed as inconclusive are left out. Some compounds were tested as several samples or in several runs, with calls that do not always agree. The source made the active and inactive calls. The calls were made as follows, unless noted: active = hit-call score of the fitted dose curve at least 0.9, where 1 is the maximum; inconclusive = response in the unintended direction; inactive = score below 0.9.

Tests used:
[1] = BSK_3C_uPAR: BioMAP Diversity Plus: 3C Assay for Urokinase-type plasminogen activator receptor (uPAR) Biomarker Activity (AID 2282998; active = hit-call score of the fitted dose curve at least 0.9, where 1 is the maximum; inactive = score below 0.9); settings: BioMAP 3C HUVEC, uPAR biomarker ELISA; actives raise or lower the signal
Procedure, shortened: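 A multiplexed primary-cell system built on human umbilical vein endothelium was used, with chemical present for 24 h before reading. Cell-surface uPAR was detected by ELISA; signal change in either direction counted against DMSO.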

[2] = BSK_4H_Eotaxin3: BioMAP Diversity Plus: 4H Assay for Eotaxin 3 Biomarker Activity (AID 2283000; active = hit-call score of the fitted dose curve at least 0.9, where 1 is the maximum; inactive = score below 0.9); settings: primary human endothelial cells (HUVEC); actives raise or lower the signal
Procedure, shortened: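 Chemicals were added to human umbilical vein endothelium cultures, and Eotaxin-3 was quantified by ELISA at 24 h. Values were derived by bidirectional fitting with DMSO serving as negative control and activity baseline.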

[3] = read-out: Monocyte Chemoattractant Protein-1 (MCP1), CCL2 (gene 6347); assay: BSK_4H_MCP1: BioMAP Diversity Plus: 4H Assay for Monocyte Chemoattractant Protein-1 (MCP1) Biomarker Activity (AID 2283018; active = hit-call score of the fitted dose curve at least 0.9, where 1 is the maximum; inactive = score below 0.9); settings: primary human endothelial cells (HUVEC); actives raise or lower the signal
Procedure, shortened: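 ELISA read-out of MCP-1 from human vascular endothelial primary cells taken at 24 hours after compound exposure. Activity was fitted in both directions relative to DMSO, which served as negative control.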

[4] = read-out: Monokine induced gamma interferon (MIG), CXCL9 (gene 4283); assay: BSK_3C_MIG: BioMAP Diversity Plus: 3C Assay for Monokine induced gamma interferon (MIG) Biomarker Activity (AID 2283021; active = hit-call score of the fitted dose curve at least 0.9, where 1 is the maximum; inactive = score below 0.9;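 as to AC50: MIG protein level measured by immunoassay in the treated endothelial cultures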); settings: primary human endothelial cells (HUVEC); actives raise or lower the signal
Procedure, shortened: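 Read-out is ELISA detection of MIG on human umbilical vein endothelial cells, taken 24 h after dosing. Gain or loss of signal was scored relative to DMSO controls using bidirectional curve fitting.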

[5] = read-out: Urokinase-type plasminogen activator receptor (uPAR), PLAUR (gene 5329); assay: BSK_4H_uPAR: BioMAP Diversity Plus: 4H Assay for Urokinase-type plasminogen activator receptor (uPAR) Biomarker Activity (AID 2283030; active = hit-call score of the fitted dose curve at least 0.9, where 1 is the maximum; inactive = score below 0.9); settings: primary human endothelial cells (HUVEC); actives raise or lower the signal
Procedure, shortened: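 Cell-surface uPAR ELISA signal, measured 24 h after dosing human umbilical vein endothelial cells, was analyzed with bidirectional fitting relative to DMSO. Parallel SRB staining of total protein tracked overt cytotoxicity.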

[6] = read-out: Plasminogen activator inhibitor-1 (PAI1), SERPINE1 (gene 5054); assay: BSK_BE3C_PAI1: BioMAP Diversity Plus: BE3C Assay for Plasminogen activator inhibitor-1 (PAI1) Biomarker Activity (AID 2283037; active = hit-call score of the fitted dose curve at least 0.9, where 1 is the maximum; inactive = score below 0.9); settings: primary human bronchial epithelial cells; actives raise or lower the signal
Procedure, shortened: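 Primary human lung bronchial epithelial cells; chemical dosing; 24 h; PAI-1 measured by ELISA; bidirectional fit referenced to DMSO as negative control.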

[7] = read-out: urokinase plasminogen activator (uPA), PLAU (gene 5328); assay: BSK_BE3C_uPA: BioMAP Diversity Plus: BE3C Assay for urokinase plasminogen activator (uPA) Biomarker Activity (AID 2283038; active = hit-call score of the fitted dose curve at least 0.9, where 1 is the maximum; inactive = score below 0.9); settings: primary human bronchial epithelial cells; actives raise or lower the signal
Procedure, shortened: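 Bronchial epithelial cells (human, primary); chemical 24 h; uPA by ELISA; bidirectional fit vs DMSO. SRB (0.1%, after 10% TCA fixation, 560 nm) in parallel cultures for cytotoxicity.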

[8] = read-out: Thrombomodulin, THBD (gene 7056); assay: BSK_CASM3C_Thrombomodulin: BioMAP Diversity Plus: CASM3C Assay for Thrombomodulin Biomarker Activity (AID 2283051; active = hit-call score of the fitted dose curve at least 0.9, where 1 is the maximum; inactive = score below 0.9;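 also: thrombomodulin protein level measured by ELISA 24 h after dosing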); settings: primary human coronary artery smooth muscle cells; actives raise or lower the signal
[9] = read-out: Interleukin-8 (IL8), CXCL8 (gene 3576); assay: BSK_LPS_IL8: BioMAP Diversity Plus: LPS Assay for Interleukin-8 (IL8) Biomarker Activity (AID 2283078; active = hit-call score of the fitted dose curve at least 0.9, where 1 is the maximum; inactive = score below 0.9); settings: primary human HUVEC with PBMC; actives raise or lower the signal
Procedure, shortened: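 Readout is IL-8 by ELISA, taken 24 h after compounds were added to LPS-stimulated endothelial/PBMC co-cultures. Both increases and decreases relative to DMSO control were scored through bidirectional fitting.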

[10] = biological target: Retinoic acid receptor RXR-alpha (Homo sapiens) (UniProt P19793); assay: OT_NURR1_NURR1RXRa_1440: Odyssey Thera (OT) 24-hour HEK293T Protein Complementation Assay for Nurr1/retinoid X receptor (RXR) (AID 2283386)
Procedure, shortened: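 Interaction of Nurr1 with RXRα brings fused reporter fragments together in human HEK293T cells, restoring a functional reporter. Fluorescence intensity is measured 24 h after chemical treatment, and values are analysed in the positive direction against DMSO.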

[11] = biological target: Peroxisome proliferator-activated receptor gamma (Homo sapiens) (UniProt P37231); assay: OT_PPARg_PPARgSRC1_1440: Odyssey Thera (OT) 24-hour Protein-Complementation Assay for Peroxisome Proliferator-activated Receptor Gamma/ SRC-1 Co-activator (AID 2283388);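 also: nuclear to cytoplasmic ratio of reconstituted Venus YFP fluorescence in fixed imaged cells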
Procedure, shortened: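 Protein-fragment complementation between PPARg and coactivator SRC-1 was measured by fluorescence imaging in transiently transfected HEK293T cells after 24 h treatment. Signal was quantified as N/C ratio in the 488 nm channel, with DMSO as negative control.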

[12] = ACEA_AR_antagonist_AUC_viability: ACEA Biosciences xCELLigence Real-Time Cell Analysis on Androgen Receptor Antagonism for Viability (AID 2283776);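 also: 22Rv1 human prostate cancer cells growing on impedance electrode plates; hits lower the growth signal relative to DMSO meaning cytotoxicity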
Procedure, shortened: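 Impedance read-out (RT-CES): area under growth curve at 80 h post-dose, loss of signal scored vs DMSO baseline. 22Rv1 cells; 8-pt 1:4 series, top 100 uM final, ≤0.5% DMSO; biological duplicate.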

[13] = CCTE_Harrill_HTTr_CellCount_MCF7: CCTE's Cell Proliferation Assessment for the High-Throughput Transcriptomics (HTTr) Platform, Harrill Lab (AID 2284012);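 also: count of Hoechst-stained nuclei per well by high-content imaging in MCF-7 cells; cells exposed to compound for six hours; intended direction is loss of nuclei count meaning fewer cells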
Procedure, shortened: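 Chemicals in eight-point dilution series are added to MCF-7 cells for six hours, nuclei are stained with Hoechst and imaged, and per-well nuclei counts are fitted in both directions relative to DMSO controls.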

[14] = biological target: Bile acid receptor (Homo sapiens) (UniProt Q96RI1); assay: ATG_FXR_TRANS: Attagene TRANS-FACTORIAL HepG2 Assay for Farnesoid X Receptor (FXR) (AID 2282979); settings: HepG2 Attagene TRANS FXR-GAL4 reporter transcription;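 also: hits raise reporter mRNA above DMSO so AC50 marks FXR activation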
Procedure, shortened: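 Transient transfection of HepG2 with multiplexed GAL4-UAS reporter units; exogenous FXR-GAL4 chimera. Dose 24 h → TriZol RNA → oligo(dT) RT → PCR, 6-FAM primer extension, HpaI cut → CE. Gain vs DMSO.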

[15] = biological target: human RAR-related Orphan Receptor gamma (RORg), RORC (gene 6097) (UniProt P51449); assay: ATG_RORg_TRANS: Attagene TRANS-FACTORIAL HepG2 Assay for human RAR-related Orphan Receptor gamma (RORg) (AID 2283011)
Procedure, shortened: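 First, HepG2 liver cells were transfected with GAL4-UAS-driven reporter constructs and the RORg-Gal4 fusion. Next, they were treated with chemical for 24 h. Finally, reporter mRNA was quantified by RT-PCR and capillary electrophoresis, with upward activity fitted against DMSO.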

[16] = ATG_ERE_CIS: Attagene CIS-FACTORIAL HepG2 Assay for Estrogen Response Element (ERE) (AID 2282940; active = hit-call score of the fitted dose curve at least 0.9, where 1 is the maximum; inactive = score below 0.9); settings: HepG2 ERE cis-reporter, Attagene RNA transcript; actives raise or lower the signal
Procedure, shortened: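 Fluorescence of capillary-separated, FAM-labelled reporter cDNA fragments indicates reporter mRNA levels in HepG2 cells exposed to chemicals for 24 h. Transient transfection with cis-regulated units; data fitted in both directions against DMSO.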

[17] = biological target: Estrogen receptor beta (Homo sapiens) (UniProt Q92731); assay: OT_ER_ERbERb_1440: Odyssey Thera (OT) 24-hour HEK293T Protein-Complementation Assay for Estrogen Receptor-beta/-beta Homodimer (AID 2283380);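 also: fluorescence gain from ER beta LBD homodimer complementation read by laser scanning cytometry; scored as signal increase over DMSO baseline for both agonists and antagonists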
Procedure, shortened: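 Fluorescence increase, nuclear for agonists or whole-cell for antagonists, relative to DMSO vehicle, quantified by laser scanning cytometer after fixation and Draq5 staining. Readout from 24 h treatment of HEK293T cells carrying complementation-paired ER beta LBD (aa 310-547).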

[18] = biological target: Retinoic acid receptor RXR-alpha (Homo sapiens) (UniProt P19793); assay: OT_NURR1_NURR1RXRa_0480: Odyssey Thera (OT) 8-hour HEK293T Protein Complementation Assay for Nurr1/retinoid X receptor (RXR) (AID 2283385)
Procedure, shortened: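 8 h compound exposure, HEK293T; Nurr1/RXRα fragment complementation; fluorescence intensity; positive fitting direction vs DMSO baseline.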

[19] = ACEA_AR_agonist_AUC_viability: ACEA Biosciences xCELLigence Real-Time Cell Analysis on Androgen Receptor Agonism for Viability (AID 2283775)
Procedure, shortened: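 Real-time impedance tracking of 22Rv1 growth, readings every 5 min for 5 h then hourly; area-under-curve viability endpoint at 80 hours, relative to DMSO. Compounds at eight concentrations, 1:4 steps, top 100 uM, n = 2.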

[20] = CCTE_Harrill_HTTr_Viability_MCF7: CCTE's 6-hour Cell Viability Assessment for the High-Throughput Transcriptomics (HTTr) Platform, in MCF-7 cells cultured in DMEM + 10% fetal bovine serum, Harrill Lab (AID 2284010; active = hit-call score of the fitted dose curve at least 0.9, where 1 is the maximum; inactive = score below 0.9)
Procedure, shortened: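 Cells were dosed with chemicals in an eight-point dilution series, imaged 6 hours later for propidium iodide uptake, and the endpoint was analyzed by bidirectional fitting against DMSO as negative control.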

Measured: AC50

human RAR-related Orphan Receptor gamma (RORg), RORC (gene 6097), sequence (P51449 whole entry, looked up, the tested form may be a part): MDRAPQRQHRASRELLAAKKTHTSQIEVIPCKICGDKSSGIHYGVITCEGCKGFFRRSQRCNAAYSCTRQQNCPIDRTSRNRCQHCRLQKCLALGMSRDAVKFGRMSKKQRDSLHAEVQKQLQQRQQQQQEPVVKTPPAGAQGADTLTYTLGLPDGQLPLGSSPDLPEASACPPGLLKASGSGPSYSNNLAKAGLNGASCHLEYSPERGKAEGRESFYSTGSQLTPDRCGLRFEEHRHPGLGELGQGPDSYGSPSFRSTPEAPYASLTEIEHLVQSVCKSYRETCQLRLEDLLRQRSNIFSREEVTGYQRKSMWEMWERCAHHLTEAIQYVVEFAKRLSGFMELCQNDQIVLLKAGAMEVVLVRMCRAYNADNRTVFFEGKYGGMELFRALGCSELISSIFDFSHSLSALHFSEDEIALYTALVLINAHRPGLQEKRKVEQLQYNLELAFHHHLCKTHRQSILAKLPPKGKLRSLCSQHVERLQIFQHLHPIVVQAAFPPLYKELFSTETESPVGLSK
Retinoic acid receptor RXR-alpha (Homo sapiens), sequence (P19793 whole entry, looked up, the tested form may be a part): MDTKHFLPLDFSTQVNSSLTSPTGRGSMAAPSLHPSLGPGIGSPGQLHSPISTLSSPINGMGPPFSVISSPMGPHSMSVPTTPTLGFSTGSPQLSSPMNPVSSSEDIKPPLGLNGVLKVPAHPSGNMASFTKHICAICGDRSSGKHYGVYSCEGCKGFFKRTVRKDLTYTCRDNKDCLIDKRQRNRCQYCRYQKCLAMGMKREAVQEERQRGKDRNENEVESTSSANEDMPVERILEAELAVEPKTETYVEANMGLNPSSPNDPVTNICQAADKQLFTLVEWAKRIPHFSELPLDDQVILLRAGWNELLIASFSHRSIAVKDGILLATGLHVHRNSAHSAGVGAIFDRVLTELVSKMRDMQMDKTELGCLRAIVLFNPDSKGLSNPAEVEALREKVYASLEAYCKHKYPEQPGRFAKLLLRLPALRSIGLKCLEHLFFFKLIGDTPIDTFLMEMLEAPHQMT
Peroxisome proliferator-activated receptor gamma (Homo sapiens), sequence (P37231 whole entry, looked up, the tested form may be a part): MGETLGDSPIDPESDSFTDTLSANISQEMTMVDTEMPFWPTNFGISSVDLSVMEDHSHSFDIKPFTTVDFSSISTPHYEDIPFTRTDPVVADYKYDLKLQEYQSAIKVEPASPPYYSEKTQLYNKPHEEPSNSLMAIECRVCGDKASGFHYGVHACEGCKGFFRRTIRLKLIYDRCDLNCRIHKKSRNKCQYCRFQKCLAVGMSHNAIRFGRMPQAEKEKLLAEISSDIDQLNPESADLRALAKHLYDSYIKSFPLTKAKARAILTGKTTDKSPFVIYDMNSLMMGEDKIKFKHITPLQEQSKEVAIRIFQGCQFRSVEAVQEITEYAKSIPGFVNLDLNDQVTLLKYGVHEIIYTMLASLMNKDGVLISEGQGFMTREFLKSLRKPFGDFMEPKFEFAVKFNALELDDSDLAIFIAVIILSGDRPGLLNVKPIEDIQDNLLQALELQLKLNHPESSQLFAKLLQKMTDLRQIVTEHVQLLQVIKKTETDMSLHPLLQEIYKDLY
Estrogen receptor beta (Homo sapiens), sequence (Q92731 whole entry, looked up, the tested form may be a part): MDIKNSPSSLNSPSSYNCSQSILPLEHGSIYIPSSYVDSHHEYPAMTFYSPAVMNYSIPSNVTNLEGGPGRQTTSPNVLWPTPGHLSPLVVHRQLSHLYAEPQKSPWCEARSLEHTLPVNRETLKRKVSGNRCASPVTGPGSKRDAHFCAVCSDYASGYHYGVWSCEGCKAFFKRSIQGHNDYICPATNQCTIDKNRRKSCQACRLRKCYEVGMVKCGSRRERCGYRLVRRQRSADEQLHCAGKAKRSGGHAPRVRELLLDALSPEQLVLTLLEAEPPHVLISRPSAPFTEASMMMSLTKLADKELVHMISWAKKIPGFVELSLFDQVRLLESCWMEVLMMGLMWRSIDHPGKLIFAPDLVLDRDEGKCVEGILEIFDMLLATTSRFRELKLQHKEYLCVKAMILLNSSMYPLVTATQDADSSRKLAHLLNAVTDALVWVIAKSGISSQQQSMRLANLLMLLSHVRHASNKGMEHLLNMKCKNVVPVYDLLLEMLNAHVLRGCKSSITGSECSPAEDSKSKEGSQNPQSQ
Bile acid receptor (Homo sapiens), sequence (Q96RI1 whole entry, looked up, the tested form may be a part): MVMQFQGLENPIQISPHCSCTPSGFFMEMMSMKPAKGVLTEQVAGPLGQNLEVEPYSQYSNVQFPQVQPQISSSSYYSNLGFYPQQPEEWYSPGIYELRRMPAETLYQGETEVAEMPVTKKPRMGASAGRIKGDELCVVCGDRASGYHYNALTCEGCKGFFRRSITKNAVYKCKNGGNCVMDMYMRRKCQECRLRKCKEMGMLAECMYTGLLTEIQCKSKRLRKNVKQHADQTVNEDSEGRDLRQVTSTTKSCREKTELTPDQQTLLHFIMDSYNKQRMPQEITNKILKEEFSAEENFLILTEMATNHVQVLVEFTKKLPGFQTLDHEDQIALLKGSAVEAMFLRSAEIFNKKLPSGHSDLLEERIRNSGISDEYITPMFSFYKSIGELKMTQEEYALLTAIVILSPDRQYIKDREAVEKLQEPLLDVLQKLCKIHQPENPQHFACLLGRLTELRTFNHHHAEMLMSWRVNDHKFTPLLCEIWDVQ

Oc1cc(Cl)ccc1Cl
not listed: [14] | [15] | [16] | [17] | [18] | [19] | [20]
inactive: all other assays above

C=CC(=O)OC
inactive: [14] | [15]

CCC(Br)(CC)C(=O)NC(N)=O
inactive: [14] | [15]

c1ccc(P(c2ccccc2)c2ccccc2)cc1
inactive: [17] | [18] | [10] | [11] | [12]
active: [16] 23.5 µM

O=C(NC(=O)c1c(F)cccc1F)Nc1ccc(Oc2ccc(C(F)(F)F)cc2Cl)cc1F
inactive: [14] | [17] | [11] | [19] | [12] | [20]
active: [10] 31.3 µM

O=C(O)CCCc1ccc(N(CCCl)CCCl)cc1
inactive: [16] | [3] | [4] | [5] | [6] | [7] | [8] | [9] | [20] | [13]
active: [1] 20 µM and 16.3 µM | [2] 26.3 µM and 20 µM | [4] 32.8 µM | [5] 0.687 µM | [6] 3.97 µM | [7] 8.11 µM | [8] 5.06 µM | [9] 25.4 µM

C=CCc1ccc(OC(=O)Cc2ccccc2)c(OC)c1
inactive: [15]

CN1C(=O)CCS(=O)(=O)C1c1ccc(Cl)cc1 (configuration not stated)
inactive: [20] | [13]

CC(C)(O)C#N
inactive: [17] | [18] | [10] | [11] | [19] | [12] | [13]

C=COCCCl
inactive: [16] | [14] | [15] | [20] | [13]

Cc1ccc(N(SC(F)(Cl)Cl)S(=O)(=O)N(C)C)cc1
inactive: [13]

CN1C[C@H](C(=O)N[C@]2(C)O[C@@]3(O)[C@@H]4CCCN4C(=O)[C@H](Cc4ccccc4)N3C2=O)C=C2c3cccc4[nH]cc(c34)C[C@H]21
inactive: [16] | [14]

SCc1ccco1
inactive: [16]

CN(C)N
inactive: [17] | [18] | [11] | [19] | [12] | [20] | [13]

Oc1ccc(Cl)cc1
inactive: [15] | [18] | [10] | [11] | [12] | [13]

CCOC(=O)NC(=S)Nc1ccccc1NC(=S)NC(=O)OCC
active: [12] 4.35 µM
inactive: [17] | [11] | [13]

CCOP(O)OCC
inactive: [17] | [10] | [11] | [19]

CCc1cccc(C)c1N(C(=O)CCl)[C@@H](C)COC
inactive: [17] | [18] | [11] | [19] | [12] | [13]

CN(N=O)c1ccccc1
inactive: [16] | [14]

ClCCCCCCCl
inactive: [15]

CCCC=NO
active: [16] 43.5 µM
inactive: [14] | [15] | [17] | [18] | [10] | [11] | [19] | [12]

O=c1[nH]c(Cl)c(Cl)cc1Cl
not listed: [10] | [11] | [12] | [16] | [17] | [18] | [19]
inactive: all other assays above

[CH3][Sn]([Cl])([Cl])[Cl]
inactive: [15]

CCOP(=O)(OCC)Oc1ccc([N+](=O)[O-])cc1
inactive: [14] | [17] | [18] | [10] | [11] | [20]

Clc1ccc(-c2ccccc2)cc1
active: [16] 55.7 µM | [2] 30.5 µM | [3] 27.5 µM
not listed: [10] | [11] | [12] | [15] | [17] | [18] | [19]
inactive: all other assays above

O=[N+]([O-])O
active: [2] 0.433 µM
inactive: [1] | [2] | [3] | [4] | [5] | [6] | [7] | [8] | [9] | [18] | [10] | [11] | [19] | [12] | [20] | [13]

Nc1cc(Cl)cc(Cl)c1
inactive: [17] | [18] | [10] | [11] | [19]

Nc1ccccc1C(=O)OCCc1ccccc1
inactive: [15]

CC(C)(Cl)Cl
active: [12] 0.413 µM
inactive: [18] | [10] | [11] | [19] | [20] | [13]

COc1ncc(F)c2nc(S(=O)(=O)Nc3c(F)cccc3F)nn12
inactive: [16] | [20] | [13]
